# Data taken from PubChem BioAssay (EPA / NIEHS).
# “And” between values parts separate entries of the source, which are not always exact repeats. Identical values can stand only once. Inconclusive results are not listed. The source made the active and inactive calls. How the source made its calls, unless noted: active means hit-call score of the fitted dose curve at least 0.9, where 1 is the maximum; inconclusive means response in the unintended direction; inactive means score below 0.9.
# How the values were obtained:
# [1] = CEETOX_H295R_MTT_cell_viability: Viability Assessment in the CeeTox HT-H295R MTT Assay (AID 2283718; active means hit-call score of the fitted dose curve at least 0.9, where 1 is the maximum; inactive means score below 0.9)
# Summary of the method: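 MTT reduction (0.5 mg/ml, 4 h at 37 C; absorbance at 570 and 650 nm) gave viability as background-corrected percent change versus controls. H295R cells had 48 h forskolin (10 uM) prestimulation, then 48 h chemical exposure at 0.1% DMSO.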
# [2] = ACEA_AR_agonist_AUC_viability: ACEA Biosciences xCELLigence Real-Time Cell Analysis on Androgen Receptor Agonism for Viability (AID 2283775);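 on AC50: viability read 80 hours after compound addition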
# Summary of the method: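 Real-time impedance tracking of 22Rv1 growth, readings every 5 min for 5 h then hourly; area-under-curve viability endpoint at 80 hours, relative to DMSO. Compounds at eight concentrations, 1:4 steps, top 100 uM, n = 2.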
# [3] = Tanguay_ZF_120hpf_ActivityScore_legacy: (Legacy) Oregon State University Tanguay Lab 120 Hour Post-fertilization zebrafish Assay Score for Activity (AID 2283742);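 on AC50: dechorionated Tropical 5D wild-type zebrafish embryos held singly per well; static exposure from 6 hpf until 120 hpf at 28 °C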
# Summary of the method: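 Embryos are staged, enzymatically dechorionated at 4 hpf, placed individually at 6 hpf, then held in test chemical (0.64% DMSO) at 28C until 120 hpf. Mortality and malformations are scored by brightfield, with non-mortality endpoints skipped for dead embryos.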
compound,measurement,setting,value
NNC(=S)NN,outcome,[1],inactive
same,outcome,[2],inactive
Oc1cccc2cccnc12,AC50,[3],39.6 µM (active)
same,AC50,[2],22.3 µM (active) and 6.75 µM (active)
CCCCCCCCc1ccc(O)cc1,outcome,[3],inactive
same,AC50,[2],29.8 µM (active)
O=c1[nH]c(=O)[nH]c(=O)[nH]1,outcome,[3],inactive
same,outcome,[2],inactive
CCC(C)(C)c1ccc(O)c(C(C)(C)CC)c1,outcome,[3],inactive
same,outcome,[2],inactive
